An excerpt weighted towards active compounds, which were near 12% of everything screened.
BAZ2B block: inhibitors of human BAZ2B bromodomain; Potency, µM (series often up to 114 µM), for the others: at the highest dose activity change, negative = inhibition, hits mostly inhibitors; AlphaScreen BAZ2B-H3K14Ac peptide displacement; 360,000 compounds, 4.4% hits; Q9UIF8; further: on the % scale 0 is the no-effect control and ±100 the full control effect; nearly all actives have a fitted effect of over 60% in size
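Inhibition is scored as reduced AlphaScreen emission. The BAZ2B/b-H3(5-23)K14Ac complex (50 nM each) in PBS pH 7.4, 0.01% Tween-20 meets compound (up to 110 uM) for 30 min at RT before bead addition.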
HP1b binding inh: inhibitors of HP1-beta chromodomain binding to methylated histone tails. P83916. AlphaScreen HP1-beta / biotin-H3K9me3 peptide binding. Potency, µM (series often up to 114 µM), for inactives: top-dose activity change, negative = inhibition, most hits filed as inhibitors. 390,000 compounds, 0.56% hits. AID 540317; further: nearly all actives have a fitted effect of over 70% in size
Target sequence (P83916 whole entry, looked up): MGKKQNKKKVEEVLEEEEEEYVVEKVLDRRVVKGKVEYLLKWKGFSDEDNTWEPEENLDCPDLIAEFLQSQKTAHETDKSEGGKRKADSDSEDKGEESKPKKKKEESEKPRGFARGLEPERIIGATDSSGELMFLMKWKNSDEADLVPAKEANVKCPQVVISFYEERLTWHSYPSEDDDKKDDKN
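HP1-beta protein (50 nM final) preincubated 30 min at room temperature with biotinylated H3(1-18)K9me3 peptide (50 nM) in PBS pH 7.4, 0.01% Tween-20, then compound added for 30 min. AlphaScreen streptavidin donor/nickel chelate acceptor beads (10 ug/mL final), 30 min dark, luminescence read.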
G9a inh: blocks human histone lysine methyltransferase G9a; Q96KQ7; G9a H3K9 monomethylation, AlphaScreen, 2 h; Potency, µM (titrated, usually from 102 µM), for inactives: top-dose activity, negative = inhibition, most hits filed as inhibitors; 350,000 compounds, 8.8% hits; AID 504332; further: on the % scale 0 is the no-effect control and ±100 the full control effect; nearly all actives have a fitted effect of over 75% in size
Target sequence (Q96KQ7 913-1193 limits assumed): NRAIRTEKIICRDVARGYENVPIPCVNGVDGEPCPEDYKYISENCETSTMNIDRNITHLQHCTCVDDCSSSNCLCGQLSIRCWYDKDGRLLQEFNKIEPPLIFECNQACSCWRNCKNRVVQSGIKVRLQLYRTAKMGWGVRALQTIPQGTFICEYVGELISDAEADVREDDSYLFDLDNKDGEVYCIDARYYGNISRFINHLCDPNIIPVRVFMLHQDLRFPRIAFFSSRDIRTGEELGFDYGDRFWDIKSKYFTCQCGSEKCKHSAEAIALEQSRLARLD
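Methyltransferase reactions run at room temperature for 2 h (20 nM enzyme, 500 nM biotin-H3K9 peptide, 20 uM SAM) after a 15 min compound preincubation; product detected by AlphaScreen beads and anti-H3K9me1 antibody.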
JMJD2A Tudor inh: blocks the human JMJD2A Tudor domain; 390,000 compounds, 4.4% hits; AlphaScreen JMJD2A-Tudor / H3K4me3 peptide binding; Potency, µM (series often up to 114 µM), for the others: top-dose activity change, negative = inhibition, usual class: inhibitors; further: on the % scale 0 is the no-effect control and ±100 the full control effect; nearly all actives have a fitted effect of over 50% in size
Sfp inh: Sfp phosphopantetheinyl transferase inhibition; Biochemical Sfp PPTase activity, qHTS; Potency, µM, inactives show largest response in the series, negative = inhibition, usual class: inhibitors; 310,000 compounds, 3.5% hits;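 further: the enzyme is Sfp with the accession as filed and its product quenches rhodamine fluorescence; 0% = enzyme reaction without inhibitor and -100% = no enzyme wells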
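Sfp 15 nM + cpd, 15 min RT; start w/ rhodamine-CoA 5 uM, BHQ-2-YbbR 12.5 uM (final); 50 mM Hepes pH 7.6, 10 mM MgCl2, 0.01% NP-40, 0.01% BSA; read 525/598 nm at 0 and 30 min.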
Starred values were filed as active, the others as inactive; ? = inconclusive; · = no result shown; [ ] = remark or other dose. The call rests on the fitted dose curve; in most records, active means well fitted curve in the direction sought with a large enough effect; inconclusive means small, poorly fitted or top-dose-only effect, or another doubt; inactive means no such curve, though single readings can be large; an effect the other way counts as inactive or inconclusive. Potency means the concentration at half of the fitted maximal effect.

SMILES | BAZ2B block | HP1b binding inh | G9a inh | JMJD2A Tudor inh | Sfp inh
COCCCn1c(-c2ccccc2Cl)n[nH]c1=S | -1% | 22% | 2.2µM* | 7.9µM* | 9%
Cc1cccc(N2CCN(Cc3ccc(Br)o3)CC2)c1C | ? | -26% | 25µM* | 28µM* | -14%
CSc1cccc(-c2nnc(NC(=O)c3ccc4c(c3)OCCO4)o2)c1 | 13% | 19%[57 µM] | 73%[59 µM] | -6% | ·
CCCCn1c(N)c(N(CCC(C)C)C(=O)c2ccc([N+](=O)[O-])s2)c(=O)[nH]c1=O | 6% | -5% | 79µM* | -21% | ·
O=S(=O)(Nc1cc(S(=O)(=O)N2CCOCC2)ccc1NCC1CCCO1)c1ccccc1F (stereo not drawn) | -9% | 32% | ? | -13% | ·
CCCOc1ccc(C2C(C(=O)c3ccc(C)o3)=C(O)C(=O)N2Cc2ccco2)cc1OCC (stereo not drawn) | ? | 13% | · | ? | -10%
CCc1ccc(S(=O)(=O)c2cn(CC(=O)Nc3ccc(F)c(Cl)c3)c3ccccc3c2=O)cc1 | -3% | 29% | 2%[59 µM] | -11% | ·
Cc1nc2cc(C(=O)O)ccc2n1C1CCCCC1 | -3% | 22% | 19%[59 µM] | -18% | 13%
COc1ccc(Cc2nnc(NN)[nH]c2=O)cc1OC | 4µM* | 37% | 4% | 2.5µM* | 45µM*
Cc1ccc(S(=O)(=O)Nc2c(Cl)c(Cl)c(O)c3ccccc23)cc1 | 45µM* | · | 1.3µM* | · | 45µM*
COc1ccc(CNC(=O)CN(C(=O)CCC(=O)Nc2ccccn2)c2ccc(C)cc2)cc1 | 1% | 9% | -14% | 56µM* | 4%
Cc1ccc([C@@H]2C[C@H]3CN(Cc4cccc(Cl)c4)C(=O)[C@]34CCCN24)o1 | ? | 17%[57 µM] | ? | -8% | -13%
CC1CCN(c2oc(-c3ccccc3Cl)nc2C#N)CC1 | 10µM* | ? | 10µM* | ? | ?
COc1ccc2nc(N=Nc3ccc(O)c4ccccc34)sc2c1 | 2.8µM* | ? | 3.2µM* | ? | -4%
COc1ccc(-c2csc(=Nc3ccccc3)n2CCO)cc1 | 13µM* | ? | 40µM* | 45µM* | -7%
CCN1CCN(c2ccc(S(=O)(=O)N3CCCCC3)cc2NC(=O)c2cccc(C)c2)CC1 | -34% | -8% | 50µM* | -34% | ·
c1cn(C23CC4CC(CC(C4)C2)C3)cn1 | 2% | 18% | 4%[12.7 µM] | -14% | 17%
COc1ccccc1N=Cc1c(C)c(C#N)c2[nH]c3ccccc3n2c1=O | -38% | 36% | -34% | -30% | -6%
O=C(NC1CCCCC1)C(c1ccccc1)N1CCc2ccccc21 (stereo not drawn) | ? | -7% | ? | ? | -11%
CCC(C)NCCOCCOc1ccc(Br)cc1 (stereo not drawn) | 79µM* | ? | ? | 11µM* | ?
CC(C)N(Cc1ccccc1)C(=O)c1nc(-c2ccc(Cl)cc2)n2c1CCCCC2 | 35µM* | -15% | ? | 45µM* | ·
Cc1ccc(C(=O)NNC(=O)Cc2cccs2)cc1 | -2% | 26% | 1% | -19% | 29%
COc1ccc(N(C(C)C(=O)Nc2ccc(S(=O)(=O)N3CCOCC3)cc2)S(C)(=O)=O)cc1 (stereo not drawn) | -5% | 42% | · | 4% | -10%
Cc1cc(C)n2nc(CNS(=O)(=O)c3ccc(F)cc3)nc2n1 | -2% | 24% | -7% | -1% | 11%
Cc1cccc(N2CCN(C(=O)Cn3sc4nc(C)cc(C)c4c3=O)CC2C)c1 (stereo not drawn) | ? | 8.9µM* | 1.3µM* | 3.2µM* | 3.5µM*
SMILES | BAZ2B block | HP1b binding inh | G9a inh | JMJD2A Tudor inh | Sfp inh
CN(C)c1cccc(NC(=O)CCc2ccccc2)c1 | ? | ? | 3.2µM* | 12%[11.4 µM] | 1%
Cc1ccc(COc2ccc(CNCCCN3CCCCCC3=O)cc2)cc1 | 35µM* | 32µM* | 14µM* | 1.3µM* | -21%
CC1CCN(C(=S)c2cn(Cc3ccc(F)cc3)c3ccccc23)CC1 | ? | -6% | 1% | ? | 14%
N#C/C(=N\Nc1cccc(C(F)(F)F)c1)C(=O)c1ccsc1 | 40µM* | -20% | 40µM* | 50µM* | 16%
CCNc1nc(NCC)n2c(SCc3ccc(F)cc3)nnc2n1 | 8% | 4% | 10µM* | -14% | 2%
C/C=C(/C)C(=O)Nc1cccc(C2=NOC3(C2)C[C@H](C(N)=O)N(C(=O)Cc2ccc([N+](=O)[O-])cc2)C3)c1 (stereo partly drawn) | -5% | 31% | -4%[59 µM] | -10% | 10%
CN(C)c1ccc(C(C(=O)NCC2CCCO2)N(C(=O)c2snc(C(N)=O)c2N)c2ccccc2)cc1 (stereo not drawn) | -1% | 28% | -10% | -6% | 2%
O=C(C(Cc1ccccc1)n1cccc1)N1CCCCC1 (stereo not drawn) | -34% | 3% | ? | -27% | 5%
Cc1oc(-c2ccccc2F)nc1CS(=O)CC(=O)NCc1ccccc1 (stereo not drawn) | -3% | 10% | -8% | -36% | 4%
COc1ccc(NC(=O)c2cnc(C)cn2)c2ncccc12 | 6% | · | -4%[59 µM] | · | -14%
COc1cccc(C(=O)Nn2cnnc2)c1 | -6% | 1% | 0% | -11% | 17%
COc1cc(C(=S)N2CCC(Cc3ccccc3)CC2)ccc1OCC(N)=O | -32% | 24% | -12%[2.33 µM] | -23% | 5%
O=C(CSc1ccc(-c2ccccc2)nn1)NC1CCCCC1 | -3% | 13% | · | -5% | -29%
Cn1c(SCC(=O)c2ccccc2)nnc1C1CC1 | -3% | -12% | 40µM* | 9%[11.4 µM] | 56µM*
COCCSc1nnc(NC(=O)C2CCCCC2)s1 | 2% | 30% | 20%[59 µM] | -6% | 18%
N#CC(CC(=O)c1ccc(Cl)cc1)c1ccccc1 (stereo not drawn) | · | 165% | · | 92% | ·
